Source: PubChem (several laboratories)
CASP6 VEID inh: human caspase-6 inhibitors, primary screen, biochemical, VEID-R110 fluorescence, single point, set 2; P55212; purified caspase-6, Z-VEID-R110 cleavage fluorescence; inhibition, % at 12.5 µM; actives 0.53% (n = 350,000);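 active means mean inhibition across replicates at least about 35%, with every replicate also reaching that limit, limit read from the data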;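 further: 0% = median of neutral control wells and 100% = no fluorescence left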
LEDGF integ inh: blockers of LEDGF/p75-dependent integrase strand transfer – biochemical, TR-FRET, high throughput, primary screen; inhibition, % at 3.7 µM; HIV-1 integrase (with human LEDGF/p75); TR-FRET IN-LEDGF/p75 DNA integration, Eu/Cy5; actives 0.64% (n = 370,000);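 active means inhibition above the screen-wide mean plus 3 SD, cut at about 13% in these data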;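 further: signal is the Cy5 over europium emission ratio at 671 and 618 nm; 0% = plate median of compound wells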
UHRF1 binding: UHRF1 methylated DNA binding inhibitors, primary screen, counter-screen for MBD2 inhibitor project, biochemical, TR-FRET, human UHRF1, single concentration; UHRF1 binding to methylated oligo; inhibition, % at 4.4 µM; AID 687016, 2013; E3 ubiquitin-protein ligase UHRF1 (Homo sapiens), Q96T88; actives 0.75% (n = 370,000); in the data active means inhibition above about 21%;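 further: UHRF1 SRA domain binding a hemimethylated CpG hairpin DNA probe; 0% = median of test compound wells and 100% = reference inhibitor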
MBD2 inh: inhibitors of MBD2 binding to methylated DNA, primary screen, biochemical, TR-FRET, DNA-binding domain, human; Methyl-CpG-binding domain protein 2 (Homo sapiens), Q9UBB5; MBD2 binding to methylated oligonucleotide; AID 686964, 2013; inhibition, % at 4.4 µM; actives 0.31% (n = 370,000); in the data active means inhibition above about 13%
Target sequence (Q9UBB5 whole entry, looked up, the tested form may be a part): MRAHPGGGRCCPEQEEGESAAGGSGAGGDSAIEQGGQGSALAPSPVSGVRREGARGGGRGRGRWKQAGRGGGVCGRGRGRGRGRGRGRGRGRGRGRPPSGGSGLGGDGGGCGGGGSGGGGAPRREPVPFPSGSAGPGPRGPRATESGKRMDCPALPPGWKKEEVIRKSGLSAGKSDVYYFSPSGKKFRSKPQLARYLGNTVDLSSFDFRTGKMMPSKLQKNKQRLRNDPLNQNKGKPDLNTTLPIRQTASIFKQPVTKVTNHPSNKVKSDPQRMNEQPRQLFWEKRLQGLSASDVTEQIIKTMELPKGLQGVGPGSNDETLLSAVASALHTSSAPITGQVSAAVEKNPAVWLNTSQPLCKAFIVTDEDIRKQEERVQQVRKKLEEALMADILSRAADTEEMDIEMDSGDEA
The depositor's hits bear a star; . = not tested or not shown; ! = a repeat was not active. Compounds with a hit are over-represented: about 1.4% of the library has one in this group of screens.

SMILES	CASP6 VEID inh	LEDGF integ inh	UHRF1 binding	MBD2 inh
COc1ccccc1NC(=O)N1CC(=O)N2[C@H](CO)[C@H](c3ccc(-c4ccccc4)cc3)[C@@H]2C1	-2	.	.	.
CC(=O)c1ccc(OCc2cc([N+](=O)[O-])cc3c2OCOC3)cc1	0	4	23*	-2
CCOC(=O)CNS(=O)(=O)c1ccc(S(=O)(=O)N2CCCC2)cc1	-1	-1	4	2
O=C(/C=C\c1ccco1)Oc1cccc2cccnc12	60*	4	1	0
N#CC1=C(N)Oc2cc(O)c(Cl)cc2C1c1ccccc1F (configuration not stated)	44*	-4	-4	-1
CO[C@@H]1CN(C)C(=O)c2cc(NC(=O)Nc3ccccc3)ccc2OC[C@H](C)N(C(C)=O)C[C@@H]1C	-5	.	.	.
CCCNC(=O)c1ccc2snnc2c1	.	-4	3	-2
COC(=O)c1cn(C(=O)OC)c2ccccc12	.	4	5	2
COc1cccc(S(=O)(=O)N2C[C@@H](O)COC[C@H]3O[C@@H](CC(=O)N4CCCCC4)CC[C@@H]32)c1	-1	.	.	.
CC(=O)Nc1cccc2cc(S(=O)(=O)O)ccc12	44*	-2	6	5
CC(=O)CCC(=O)NC1CCCc2c1cnn2-c1ccc(C(C)(C)C)cc1 (configuration not stated)	-4	-4	34*	1
CCCCN(CC)c1nc(N)c2c(N)nc(OCC)cc2c1C#N	.	-1	38*	-4
O=C(CCc1nnc2ccc(N3CCCCC3)nn12)NCc1ccco1	-5	2	25*	3
O=C(N/N=C/c1ccc(C(=O)O)cc1)C(=O)N1CCCCCC1	0	-3	-1	2
NC(CO)C(=O)NNCc1ccc(O)c(O)c1O (configuration not stated)	8	43*	11	7
Cc1ccc(Nc2ccc(C(=O)NCCc3ccccc3)cn2)cc1	-5	-2	-1	-2
CC1=CC(=O)N(c2cccc3c(N4C(=O)C=C(C)C4=O)cccc23)C1=O	1	7	23*	15*
Cc1ccc(S(=O)(=O)Nc2ccc3c(c2)C(=O)N([C@H](C)CO)C[C@@H](C)[C@H](CN(C)C(=O)NC(C)C)OCCCC[C@@H](C)O3)cc1	-1	.	.	.
COc1ccc2nc(C)cc(Nc3ccc(N4CCOCC4)cc3)c2c1	.	0	13	6
CO[C@H]1CC[C@H]2CCN(C)C(=O)CCCN(C)C(=O)c3cccc(C#N)c3OC[C@@H]1O2	4	.	.	.
O=C(Nc1ccccc1F)NC1CCN(Cc2nnnn2Cc2ccc(F)cc2)CC1	.	0	-3	-7
O=C1Nc2ccccc2C1(O)c1ccccc1O (configuration not stated)	6	6	7	2
CC(C)CCN(CCC(C)C)C(CO)(CO)CO	0	-6	22*	11
Cc1ccc(C)c(S(=O)(=O)N2CCN(C(C)C(=O)Nc3ccccc3-c3ccccc3)CC2)c1 (configuration not stated)	35*	-3	1	6
C[C@H](CO)N1C[C@H](C)[C@@H](CN(C)C(=O)Nc2ccc(F)cc2)Oc2ccc(NC(=O)CCN3CCOCC3)cc2C1=O	0	.	.	.
SMILES	CASP6 VEID inh	LEDGF integ inh	UHRF1 binding	MBD2 inh
C[C@H]1CN([C@@H](C)CO)C(=O)c2cc(NC(=O)Nc3ccc(F)cc3)ccc2O[C@H]1CN(C)S(=O)(=O)c1ccc(Cl)cc1	2	.	.	.
O=C1C(Cl)=C(NCc2ccco2)C(=O)c2ccccc21	99*	10	-15	-22
Cc1ccc(N2C(=O)c3ccccc3C2Nc2ccc(S(=O)(=O)N3CCOCC3)cc2)nc1 (configuration not stated)	1	-1	2	4
CC1(C)C2CCC1(C)C(Nc1ccccc1)C2 (configuration not stated)	1	-3	-1	5
CCOc1ccc(S(=O)(=O)N(CC(=O)N/N=C/c2ccc(-c3ccc([N+](=O)[O-])cc3)o2)c2ccccc2)cc1	.	6	28*	12
CC(C)(Oc1ccc(Cl)cc1)C(=O)O	2	2	-2	-2
C#CC(C)(C)NC(=O)c1ccc(-c2ccccc2F)cc1	44*	4	7	6
CC(=O)c1ccc(OCc2cn(CC(=O)c3ccc(O)cc3)nn2)cc1	3	4	21*	4
N#Cc1c(F)cccc1N1CCOCC1	.	2	53*	-2
N#C/C(=C\c1ccccc1[N+](=O)[O-])C(=O)NCc1ccccc1	-3	3	25*	11
Clc1cccc(Cl)c1CN1CCN(c2ncccn2)CC1	-5	3	-4	-4
Cc1noc(C)c1S(=O)(=O)Nc1ccc2c(c1)C(=O)N([C@H](C)CO)C[C@H](C)[C@@H](CN(C)S(=O)(=O)c1ccc(Cl)cc1)O2	-1	.	.	.
CCCCNC(=O)NCCN1CCOCC1	9	-4	35*	5
C/C=C/c1ccc2c(c1)O[C@@H](CN(C)C(=O)Cc1ccncc1)[C@@H](C)CN([C@@H](C)CO)S2(=O)=O	0	.	.	.
C[C@@H]1CN([C@H](C)CO)C(=O)c2cc(NS(=O)(=O)c3cccs3)ccc2O[C@@H](C)CCCCO[C@H]1CN(C)S(=O)(=O)c1cccs1	0	.	.	.
CC(=O)N(c1ccccc1)c1nc(/C=C/C(=O)Nc2c(C)cc(C)cc2C)cs1	.	-2	99*	-2
O=S(=O)(c1ccc2c(c1)OCCO2)N1CCN(S(=O)(=O)c2c(F)cc(F)cc2F)CC1	0	6	29*	6
C[C@H](CO)N1C[C@H](C)[C@H](CN(C)Cc2ccc(C(=O)O)cc2)Oc2c(NC(=O)C3CC3)cccc2C1=O	3	.	.	.
CC(=O)Nc1cccc(-c2ccnc3c2CC(C)(C(=O)NC(C)C)O3)c1 (configuration not stated)	0	-1	1	-1
O=C(O)c1ccc(N2C(=O)c3cccc4c(C(=O)O)ccc(c34)C2=O)cc1	53*	3	24*	6
Cc1csc2c(=O)sc(NC(=O)c3ccco3)nc12	5	3	-1	0
CCC/C(=N\NC(=O)c1cccc(C)c1)c1ccccc1	0	4	33*	0
O=C(C[C@H]1CC[C@H]2[C@@H](COC[C@H](O)CN2Cc2cccc(C(F)(F)F)c2)O1)NCc1ccc(Cl)cc1	0	.	.	.
COc1ccccc1N(CC(O)Cn1c2ccccc2c2ccccc21)S(=O)(=O)c1ccccc1 (configuration not stated)	-1	0	21*	7
CCOc1ccccc1N1CCN(Cc2ccc(OC)c(OC)c2)CC1	.	-2	23*	2
Cc1noc(C)c1NC(=O)NCC[C@H]1CC[C@@H](NC(=O)Nc2cccc(F)c2)[C@@H](CO)O1	-5	.	.	.
CCOc1cc(/C=C2\C(=O)NN(c3ccccc3)C2=O)cc([N+](=O)[O-])c1O	37*	-2	0	-8
C[C@H]1CN([C@@H](C)CO)C(=O)c2cc(C#Cc3ccccn3)cnc2O[C@H]1CN(C)C(=O)c1ccccn1	1	.	.	.
Cc1cccnc1NC(=O)/C=C/c1ccc2c(c1)OCO2	.	7	23*	6
